We go through 21 compounds from PubChem BioAssay AID651711 (Broad Institute, 2012).

In all, about 350,000 compounds went through this assay and about 180 (0.051%) were called active. This is one part of a sample in which actives are shown more often than they occur.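 Rule for the calls: active = mean replicate inhibition above about 25%, with every replicate also reaching it (limit read from the data, passing the limit was not always enough); inconclusive = only one of those two criteria met; inactive = neither criterion met.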

For orientation: inhibition means the relative decrease from the control value, in per cent.

The experiment deals with Protein disulfide-isomerase A6 (Homo sapiens) (UniProt Q15084). In words: ERp5 (PDIA6) reductase activity blockers – biochemical, turbidity, absorbance 650 nm, single point, primary screen (AID 651711). The following applies: ERp5 insulin aggregation, 90 min, at 9.99 µM, hits give high values.
Protein disulfide-isomerase A6 (Homo sapiens), sequence (Q15084 whole entry, looked up): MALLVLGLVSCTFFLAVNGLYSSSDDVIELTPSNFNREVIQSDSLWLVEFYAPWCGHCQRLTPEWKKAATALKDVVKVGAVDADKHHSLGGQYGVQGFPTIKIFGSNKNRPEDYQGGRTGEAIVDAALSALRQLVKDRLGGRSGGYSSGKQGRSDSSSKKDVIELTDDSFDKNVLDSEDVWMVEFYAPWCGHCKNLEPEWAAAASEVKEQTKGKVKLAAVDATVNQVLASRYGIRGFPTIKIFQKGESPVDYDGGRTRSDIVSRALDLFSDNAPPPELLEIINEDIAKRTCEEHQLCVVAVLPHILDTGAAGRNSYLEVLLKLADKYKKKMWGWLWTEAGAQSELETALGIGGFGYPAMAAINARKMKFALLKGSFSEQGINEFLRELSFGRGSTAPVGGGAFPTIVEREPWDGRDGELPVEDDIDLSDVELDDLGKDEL
Take `C[C@H](CO)N1C[C@H](C)[C@@H](CN(C)CC2CC2)OCCCC[C@H](C)Oc2ccc(NC(=O)Nc3ccccc3)cc2C1=O`: the inhibition was 2.55% (inactive).

For `COc1ccccc1-c1cnc2c(c1)C(=O)N([C@H](C)CO)C[C@H](C)[C@@H](CN(C)C(=O)CC1CC1)O2`, the inhibition is -2.32% (inactive).

As to `CCC(=O)N(C)C[C@@H]1Oc2cc(C#C[C@H](C)O)ccc2S(=O)(=O)N([C@@H](C)CO)C[C@H]1C`, the inhibition was -0.347% (inactive).

Consider `COc1ccc(CCN2C(=O)[C@@]3(Cc4ccccc42)c2ccccc2C(=O)N(Cc2ccccc2C(F)(F)F)[C@H]3c2ccc(CO)cc2)cc1`, for which the inhibition is 4.71% (inactive).

In the case of `COc1ccccc1NC(=O)Nc1ccc2c(c1)OC[C@H](C)NC[C@H](C)[C@@H](OC)CN(C)C2=O`, the inhibition was 7.16% (inactive).

Take `COCCNC(=O)C[C@@H]1CC[C@H]2[C@H](COc3ccc(NS(=O)(=O)c4ccc(Cl)cc4)cc3C(=O)N2C)O1`: the inhibition is 6.32% (inactive).

Consider `C/C=C/c1ccc([C@@H]2[C@H](CO)N(C(=O)c3cnccn3)C23CN(C(C)=O)C3)cc1`, for which the inhibition is -4.61% (inactive).

As to `COc1ccc2c3c(n(C)c2c1)[C@@H](CO)N(C(=O)c1ccc(F)cc1)CC31CN(C(=O)c2ccc(F)cc2)C1`, the inhibition is 1.03% (inactive).

With `C[C@@H]1CCCCO[C@H](CN(C)S(=O)(=O)c2ccc(Cl)cc2)[C@@H](C)CN([C@H](C)CO)C(=O)c2cc(NC(=O)Nc3ccc4c(c3)OCO4)ccc2O1`, the inhibition is 0.772% (inactive).

Turning to `O=C(Cc1cccnc1)N1CC(=O)N2[C@@H](CO)[C@H](c3ccc(C#CC4CC4)cc3)[C@@H]2C1`, the inhibition is 1.76% (inactive).

Consider `CCS(=O)(=O)N1[C@H](CO)[C@@H](c2ccc(C#CC(C)C)cc2)[C@@H]1C#N`, for which the inhibition was 0.717% (inactive).

As to `C[C@H]1CN([C@@H](C)CO)C(=O)c2cccc(NC(=O)Nc3ccc(F)cc3)c2O[C@@H]1CN(C)C(=O)Nc1ccc2c(c1)OCO2`, the inhibition was 4.97% (inactive).

With `O=S(=O)(c1ccccc1)N1CC[C@@H]2[C@@H](CO)Nc3ccc(C#Cc4cccc(F)c4)cc3[C@@H]21`, the inhibition is -0.006% (inactive).

On to `O=C(C[C@H]1CC[C@@H]2[C@H](COC[C@H](O)CN2Cc2ccccc2F)O1)NC1CCC1`, for which the inhibition was -3.28% (inactive).

For the compound `CCC(=O)N(C)C[C@@H]1Oc2cc(C#CC(C)(C)O)ccc2S(=O)(=O)N([C@@H](C)CO)C[C@@H]1C`, the inhibition is -4% (inactive).

`O=C(C[C@H]1C=C[C@@H](NC(=O)c2ccc(F)cc2)[C@@H](CO)O1)NCCc1ccncc1`: the inhibition is -1.66% (inactive).

On to `C[C@@H]1CN([C@@H](C)CO)C(=O)c2cc(NC(=O)Nc3ccccc3)ccc2O[C@H]1CN(C)C(=O)Nc1ccc(F)cc1`, for which the inhibition was 4.96% (inactive).

Regarding `O=C(c1ccncc1)N1C[C@H]2[C@@H](c3ccccc31)[C@H](CO)N2Cc1ccc(F)cc1`, the inhibition was -3.32% (inactive).

Turning to `COc1ccc(CN(C)C[C@@H]2Oc3c(NC(=O)C4CC4)cccc3C(=O)N([C@@H](C)CO)C[C@H]2C)cc1`, the inhibition was 1.33% (inactive).

`C[C@@H]1CN([C@@H](C)CO)C(=O)Cc2cc(NC(=O)Cc3cn(C)c4ccccc34)ccc2O[C@H]1CN(C)C(=O)NC1CCCCC1`: the inhibition was 5.6% (inactive).

In the case of `Cc1ccccc1C(=O)N[C@H](C(=O)N1CCC[C@H]1C(=O)NCc1ccccc1)C(C)C`, the inhibition was 5.11% (inactive).
